Measurements reported in PMC5349851, “Combinatorial bZIP dimers display complex DNA-binding specificity landscapes”.

Legend:
Experiment in all cases: SELEX-seq (CSI, HT-SELEX, round 3); SELEX-seq: 1x PBS (10 mM phosphate, 137 mM NaCl, 2.7 mM KCl) pH 7.6, 2.5 mM DTT, 50 ng/ul poly dI-dC, 0.1% BSA, 50 nM biotinylated bZIP (1:3 with partner for heterodimers), 100 nM library, room temperature, 1 h, 3 rounds; high values mean tight binding
Conditions in all cases: protein: recombinant;recombinant; copies: 1;1; dsDNA, one strand shown
JUNB;DBP = target: T1, JUNB;DBP (Homo sapiens;Homo sapiens, UniProt P17275;Q10586 259-332;246-324, |)
T1 sequence 1: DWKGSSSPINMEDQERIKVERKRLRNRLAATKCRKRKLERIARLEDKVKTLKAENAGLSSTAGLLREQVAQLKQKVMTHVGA
T1 sequence 2: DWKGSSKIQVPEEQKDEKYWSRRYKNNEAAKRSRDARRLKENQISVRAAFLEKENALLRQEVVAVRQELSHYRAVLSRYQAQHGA

BATF;ATF3 = target: T2, BATF;ATF3 (Homo sapiens;Homo sapiens, UniProt Q16520;P18847 17-90;77-150, |)
T2 sequence 1: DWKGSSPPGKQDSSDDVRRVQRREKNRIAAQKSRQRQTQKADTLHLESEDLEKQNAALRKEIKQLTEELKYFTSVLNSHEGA
T2 sequence 2: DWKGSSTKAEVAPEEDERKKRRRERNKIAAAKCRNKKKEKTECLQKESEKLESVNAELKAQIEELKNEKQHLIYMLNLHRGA

FOSL1;ATF3 = target: T3, FOSL1;ATF3 (Homo sapiens;Homo sapiens, UniProt P15407;P18847 96-169;77-150, |)
T3 sequence 1: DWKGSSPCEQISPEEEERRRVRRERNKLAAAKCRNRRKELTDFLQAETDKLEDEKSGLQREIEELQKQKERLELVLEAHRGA
T3 sequence 2: T2 sequence 2

FOSL1;CEBPA = FOSL1;CEBPA (Homo sapiens;Homo sapiens, UniProt P15407;P49715 96-169;273-345, |)
FOSL1;JUN = FOSL1;JUN (Homo sapiens;Homo sapiens, UniProt P15407;P05412 96-169;243-316, |)
FOS;ATF3 = FOS;ATF3 (Homo sapiens;Homo sapiens, UniProt P01100;P18847 128-201;77-150, |)
FOS;ATF4 = FOS;ATF4 (Homo sapiens;Homo sapiens, UniProt P01100;P18848 128-201;269-346, |)
FOS;DBP = FOS;DBP (Homo sapiens;Homo sapiens, UniProt P01100;Q10586 128-201;246-324, |)
ATF5;CEBPG = target: T4, ATF5;CEBPG (Homo sapiens;Homo sapiens, UniProt Q9Y2D1;P53567 199-275;52-130, |)
T4 sequence 1: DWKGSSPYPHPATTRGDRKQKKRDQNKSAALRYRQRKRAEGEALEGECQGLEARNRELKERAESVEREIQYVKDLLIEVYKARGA
T4 sequence 2: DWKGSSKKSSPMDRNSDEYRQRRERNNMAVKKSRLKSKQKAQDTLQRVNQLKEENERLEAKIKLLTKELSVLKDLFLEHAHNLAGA

ATF5;CEBPA = ATF5;CEBPA (Homo sapiens;Homo sapiens, UniProt Q9Y2D1;P49715 199-275;273-345, |)
DDIT3;CEBPG = DDIT3;CEBPG (Homo sapiens;Homo sapiens, UniProt P35638;P53567 88-169;52-130, |)
MAFB;ATF4 = MAFB;ATF4 (Homo sapiens;Homo sapiens, UniProt Q9Y5Q3;P18848 212-305;269-346, |)
BATF2;JUN = BATF2;JUN (Homo sapiens;Homo sapiens, UniProt Q8N1L9;P05412 8-85;243-316, |)
BATF;CEBPA = BATF;CEBPA (Homo sapiens;Homo sapiens, UniProt Q16520;P49715 17-90;273-345, |)
FOS;BATF3 = FOS;BATF3 (Homo sapiens;Homo sapiens, UniProt P01100;Q9NR55 128-201;26-99, |)
FOS;ATF2 = FOS;ATF2 (Homo sapiens;Homo sapiens, UniProt P01100;P15336 128-201;343-417, |)
ATF5;JUN = ATF5;JUN (Homo sapiens;Homo sapiens, UniProt Q9Y2D1;P05412 199-275;243-316, |)
ATF5;BATF3 = target: T5, ATF5;BATF3 (Homo sapiens;Homo sapiens, UniProt Q9Y2D1;Q9NR55 199-275;26-99, |)
T5 sequence 1: T4 sequence 1
T5 sequence 2: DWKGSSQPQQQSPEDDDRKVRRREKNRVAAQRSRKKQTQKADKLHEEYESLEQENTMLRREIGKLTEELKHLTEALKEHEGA

BATF2;ATF3 = target: T6, BATF2;ATF3 (Homo sapiens;Homo sapiens, UniProt Q8N1L9;P18847 8-85;77-150, |)
T6 sequence 1: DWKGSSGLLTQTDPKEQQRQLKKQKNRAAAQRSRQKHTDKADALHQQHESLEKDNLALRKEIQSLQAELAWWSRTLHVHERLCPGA
T6 sequence 2: T2 sequence 2

FOSL1;BATF3 = target: T7, FOSL1;BATF3 (Homo sapiens;Homo sapiens, UniProt P15407;Q9NR55 96-169;26-99, |)
T7 sequence 1: T3 sequence 1
T7 sequence 2: T5 sequence 2

ATF5;JUN, sequence (P05412 other isoform, or with tags, fused parts or gaps |): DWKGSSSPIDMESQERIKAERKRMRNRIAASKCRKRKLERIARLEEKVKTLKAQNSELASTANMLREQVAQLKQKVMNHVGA
BATF2;JUN, sequence (P05412 other isoform, or with tags, fused parts or gaps |): as above
BATF;CEBPA, sequence (P49715 other isoform, or with tags, fused parts or gaps |): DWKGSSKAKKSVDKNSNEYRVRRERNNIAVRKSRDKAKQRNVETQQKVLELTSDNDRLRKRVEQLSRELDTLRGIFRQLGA
DDIT3;CEBPG, sequence (P35638 other isoform, or with tags, fused parts or gaps |): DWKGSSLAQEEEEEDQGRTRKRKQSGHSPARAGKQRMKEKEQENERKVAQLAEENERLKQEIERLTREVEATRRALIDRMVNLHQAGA
MAFB;ATF4, sequence (Q9Y5Q3 other isoform, or with tags, fused parts or gaps |, chain 1 of 2): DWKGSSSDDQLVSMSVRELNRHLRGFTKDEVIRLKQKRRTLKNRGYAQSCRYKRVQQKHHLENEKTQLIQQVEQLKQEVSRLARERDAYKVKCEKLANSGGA
MAFB;ATF4, sequence (P18848 other isoform, or with tags, fused parts or gaps |, chain 2 of 2): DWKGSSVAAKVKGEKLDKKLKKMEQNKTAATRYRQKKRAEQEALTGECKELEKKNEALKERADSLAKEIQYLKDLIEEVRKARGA
FOS;BATF3, sequence (P01100 other isoform, or with tags, fused parts or gaps |): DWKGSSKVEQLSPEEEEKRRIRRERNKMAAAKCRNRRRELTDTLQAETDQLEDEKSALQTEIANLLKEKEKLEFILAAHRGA
FOS;ATF2, sequence (P01100 other isoform, or with tags, fused parts or gaps |, chain 1 of 2): as the sequence (P01100 other isoform, or with tags, fused parts or gaps |) above
FOS;ATF2, sequence (P15336 other isoform, or with tags, fused parts or gaps |, chain 2 of 2): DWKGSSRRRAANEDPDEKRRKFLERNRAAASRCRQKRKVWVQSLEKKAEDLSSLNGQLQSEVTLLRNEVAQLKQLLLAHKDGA
FOS;DBP, sequence (P01100 other isoform, or with tags, fused parts or gaps |): as the sequence (P01100 other isoform, or with tags, fused parts or gaps |) above
FOS;ATF3, sequence (P01100 other isoform, or with tags, fused parts or gaps |, chain 1 of 2, one chain of several): as the sequence (P01100 other isoform, or with tags, fused parts or gaps |) above
FOS;ATF4, sequence (P01100 other isoform, or with tags, fused parts or gaps |, chain 1 of 2): as the sequence (P01100 other isoform, or with tags, fused parts or gaps |) above
FOS;ATF4, sequence (P18848 other isoform, or with tags, fused parts or gaps |, chain 2 of 2): as the sequence (P18848 other isoform, or with tags, fused parts or gaps |, chain 2 of 2) above

Row | Sequence | binding signal (JUNB;DBP) | binding signal (BATF;ATF3) | binding signal (FOSL1;ATF3) | binding signal (FOSL1;CEBPA) | binding signal (FOSL1;JUN) | binding signal (FOS;ATF3) | binding signal (FOS;ATF4) | binding signal (FOS;DBP) | binding signal (ATF5;CEBPG) | binding signal (ATF5;CEBPA) | binding signal (DDIT3;CEBPG) | binding signal (MAFB;ATF4) | binding signal (BATF2;JUN) | binding signal (BATF;CEBPA) | binding signal (FOS;BATF3) | binding signal (FOS;ATF2) | binding signal (ATF5;JUN) | binding signal (ATF5;BATF3) | binding signal (BATF2;ATF3) | binding signal (FOSL1;BATF3)
1 | ATGACGGAAT | 0.0141 relative CSI intensity (max = 1) | 0.019 relative CSI intensity (max = 1) | 0.0493 relative CSI intensity (max = 1) | 0.00381 relative CSI intensity (max = 1) | 0.00225 relative CSI intensity (max = 1) | 0.0362 relative CSI intensity (max = 1) | 0.00272 relative CSI intensity (max = 1) | 0.0179 relative CSI intensity (max = 1) | 0.0428 relative CSI intensity (max = 1) | 0.0438 relative CSI intensity (max = 1) | 0.0328 relative CSI intensity (max = 1) | 0.014 relative CSI intensity (max = 1) | 0.00635 relative CSI intensity (max = 1) | – | – | – | – | – | – | –
2 | ATGACGCAAT | 0.162 relative CSI intensity (max = 1) | 0.0223 relative CSI intensity (max = 1) | 0.0466 relative CSI intensity (max = 1) | 0.765 relative CSI intensity (max = 1) | 0.0151 relative CSI intensity (max = 1) | 0.0598 relative CSI intensity (max = 1) | 0.0149 relative CSI intensity (max = 1) | 0.194 relative CSI intensity (max = 1) | 0.902 relative CSI intensity (max = 1) | 0.864 relative CSI intensity (max = 1) | 0.339 relative CSI intensity (max = 1) | 0.0526 relative CSI intensity (max = 1) | 0.0567 relative CSI intensity (max = 1) | 0.00768 relative CSI intensity (max = 1) | 0.00954 relative CSI intensity (max = 1) | 0.00209 relative CSI intensity (max = 1) | 0.0554 relative CSI intensity (max = 1) | 0.00351 relative CSI intensity (max = 1) | 0.00454 relative CSI intensity (max = 1) | –
3 | ATGACGTAAT | 0.727 relative CSI intensity (max = 1) | 0.0836 relative CSI intensity (max = 1) | 0.0529 relative CSI intensity (max = 1) | 0.208 relative CSI intensity (max = 1) | 0.0392 relative CSI intensity (max = 1) | 0.0389 relative CSI intensity (max = 1) | 0.0605 relative CSI intensity (max = 1) | 0.614 relative CSI intensity (max = 1) | 0.502 relative CSI intensity (max = 1) | 0.488 relative CSI intensity (max = 1) | 0.437 relative CSI intensity (max = 1) | 0.108 relative CSI intensity (max = 1) | 0.116 relative CSI intensity (max = 1) | 0.00231 relative CSI intensity (max = 1) | 0.0787 relative CSI intensity (max = 1) | 0.133 relative CSI intensity (max = 1) | 0.289 relative CSI intensity (max = 1) | 0.0199 relative CSI intensity (max = 1) | 0.00842 relative CSI intensity (max = 1) | 0.0576 relative CSI intensity (max = 1)
4 | CCTGACGTCA | 0.0067 relative CSI intensity (max = 1) | 0.0203 relative CSI intensity (max = 1) | 0.0517 relative CSI intensity (max = 1) | 0.00677 relative CSI intensity (max = 1) | 0.00953 relative CSI intensity (max = 1) | 0.0295 relative CSI intensity (max = 1) | 0.0251 relative CSI intensity (max = 1) | 0.057 relative CSI intensity (max = 1) | 0.072 relative CSI intensity (max = 1) | 0.0673 relative CSI intensity (max = 1) | 0.0315 relative CSI intensity (max = 1) | 0.182 relative CSI intensity (max = 1) | 0.0191 relative CSI intensity (max = 1) | – | 0.0279 relative CSI intensity (max = 1) | 0.00727 relative CSI intensity (max = 1) | 0.288 relative CSI intensity (max = 1) | 0.0107 relative CSI intensity (max = 1) | 0.00318 relative CSI intensity (max = 1) | 0.0211 relative CSI intensity (max = 1)
5 | ATGATGCAAT | 0.0471 relative CSI intensity (max = 1) | – | 0.00412 relative CSI intensity (max = 1) | 0.368 relative CSI intensity (max = 1) | 0.00257 relative CSI intensity (max = 1) | 0.0114 relative CSI intensity (max = 1) | 0.00384 relative CSI intensity (max = 1) | 0.0452 relative CSI intensity (max = 1) | 0.687 relative CSI intensity (max = 1) | 0.756 relative CSI intensity (max = 1) | 0.574 relative CSI intensity (max = 1) | 0.0202 relative CSI intensity (max = 1) | 0.00706 relative CSI intensity (max = 1) | 0.0115 relative CSI intensity (max = 1) | – | – | 0.0503 relative CSI intensity (max = 1) | 0.00117 relative CSI intensity (max = 1) | 0.003 relative CSI intensity (max = 1) | 0.00287 relative CSI intensity (max = 1)
6 | ATGACGTCAT | 1 relative CSI intensity (max = 1) | 0.113 relative CSI intensity (max = 1) | 0.156 relative CSI intensity (max = 1) | 0.261 relative CSI intensity (max = 1) | 0.478 relative CSI intensity (max = 1) | 0.117 relative CSI intensity (max = 1) | 1 relative CSI intensity (max = 1) | 0.887 relative CSI intensity (max = 1) | 0.529 relative CSI intensity (max = 1) | 0.516 relative CSI intensity (max = 1) | 1 relative CSI intensity (max = 1) | 0.336 relative CSI intensity (max = 1) | 0.299 relative CSI intensity (max = 1) | 0.00178 relative CSI intensity (max = 1) | 1 relative CSI intensity (max = 1) | 1 relative CSI intensity (max = 1) | 0.742 relative CSI intensity (max = 1) | 0.681 relative CSI intensity (max = 1) | 0.0121 relative CSI intensity (max = 1) | 0.282 relative CSI intensity (max = 1)
